The target in test [1] is rat Serotonin, 5-Hydroxytryptamine Receptor (5HT), Non-Selective Binding, Htr1a (gene 24473) (UniProt P19327). Briefly: NVS_GPCR_r5HT_NonSelective: NovaScreen (NVS) G Protein-Coupled Receptor Assay for rat Serotonin, 5-Hydroxytryptamine Receptor (5HT), Non-Selective Binding (AID 2283295). The procedure, abridged:
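Rat cortex membrane preparation incubated 1 h with radioligand and test chemical; bound radioactivity counted after filtration. Screening began in duplicate at 25 uM with concentration-series follow-up; fitting relative to DMSO.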

Test [2] has as its target human Neuropeptide Receptor Y1 (NPY1), NPY1R (gene 4886) (UniProt P25929). Briefly: NVS_GPCR_hNPY1: NovaScreen (NVS) G Protein-Coupled Receptor Assay for human Neuropeptide Receptor Y1 (NPY1) (AID 2283276). The procedure, abridged: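 Displacement of specific radioligand from NPY1 receptor of SK-N-MC origin, read by filtration and scintillation after 1 h. Compounds first tested at 25 uM in duplicate, then actives in concentration series; signal loss relative to DMSO.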

The target of test [3] is Muscarinic acetylcholine receptor M2 (Homo sapiens) (UniProt P08172). In words: NVS_GPCR_hM2: NovaScreen (NVS) G Protein-Coupled Receptor Assay for human Muscarinic, M2 Receptor (AID 2283273). The procedure, abridged:
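CHO-expressed human M2 receptor preparation, competitive displacement of a radioligand read by filter-based scintillation counting after 1 h. Single 25 uM duplicate screen, then concentration-response follow-up of actives; DMSO baseline.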

Test [4] deals with human Opioid Receptor Delta 1 (Opiate D1), OPRD1 (gene 4985) (UniProt P41143). In words: NVS_GPCR_hOpiate_D1: NovaScreen (NVS) G Protein-Coupled Receptor Assay for human Opioid Receptor Delta 1 (Opiate D1) (AID 2283280). The procedure, abridged: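 Membrane preparations from CHO cells bearing the human receptor were incubated 1 h with test chemical, and bound radioligand was counted after filtration. Actives from 25 uM duplicate screening were retested in concentration-response.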
Sequence of human Opioid Receptor Delta 1 (Opiate D1), OPRD1 (gene 4985) (P41143 whole entry, looked up): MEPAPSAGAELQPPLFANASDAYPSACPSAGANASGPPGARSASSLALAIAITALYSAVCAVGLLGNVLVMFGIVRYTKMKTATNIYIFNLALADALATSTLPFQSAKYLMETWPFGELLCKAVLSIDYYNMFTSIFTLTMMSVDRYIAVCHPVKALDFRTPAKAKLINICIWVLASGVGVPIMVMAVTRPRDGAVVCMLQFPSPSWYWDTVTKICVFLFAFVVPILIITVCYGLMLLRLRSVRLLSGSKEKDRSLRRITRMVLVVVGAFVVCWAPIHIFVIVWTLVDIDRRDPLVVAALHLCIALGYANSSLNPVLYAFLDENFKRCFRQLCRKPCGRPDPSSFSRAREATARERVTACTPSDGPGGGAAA

The target in test [5] is D(1A) dopamine receptor (Homo sapiens) (UniProt P21728). In words: NVS_GPCR_hDRD1: NovaScreen (NVS) G Protein-Coupled Receptor Assay for human Dopamine Receptor D1 (DRD1) (AID 2283269). The procedure, abridged:
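Radioligand displacement binding on membranes/protein extracted from HEK293 expressing human D1, cell-free; read 1 h after dosing by filter-based scintillation counting. Primary screen in duplicate at 25 uM, actives followed up in concentration series; signal loss versus DMSO baseline.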

Test [6] concerns the target human Neurokinin, NK2 Receptor, TACR2 (gene 6865) (UniProt P21452). In words: NVS_GPCR_hNK2: NovaScreen (NVS) G Protein-Coupled Receptor Assay for human Neurokinin, NK2 Receptor (AID 2283278).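 Note: actives reduce bound radioligand signal relative to DMSO baseline.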 The procedure, abridged:
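Radioligand binding on membranes from CHO cells expressing receptor, filter-based scintillation read 4 h after dosing. Initial duplicate screen at 25 uM, actives in concentration series; loss of signal versus DMSO.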

Test [7] addresses human Thromboxane A2 Receptor (TXA2), TBXA2R (gene 6915) (UniProt P21731). Briefly: NVS_GPCR_hTXA2: NovaScreen (NVS) G Protein-Coupled Receptor Assay for human Thromboxane A2 Receptor (TXA2) (AID 2283282).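 Note: actives reduce bound radioligand signal relative to DMSO baseline.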 The procedure, abridged: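 Biochem binding, human platelets, cell-free; competitive radioligand displacement; 1 h; filter radiodetection. 25 uM duplicate primary, conc. series secondary; DMSO neg. ctrl.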

Test [8] concerns the target human Opioid Receptor Mu (Opiate Mu), OPRM1 (gene 4988) (UniProt P35372). Briefly: NVS_GPCR_hOpiate_mu: NovaScreen (NVS) G Protein-Coupled Receptor Assay for human Opioid Receptor Mu (Opiate Mu) (AID 2283290).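 Note: hits lower bound tracer signal versus DMSO meaning displacement of the ligand.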 The procedure, abridged: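 Radioligand displacement binding on membranes from CHO cells expressing the receptor, 2.5 h after dosing, filter-based scintillation counting; loss of signal vs DMSO baseline. Screened in duplicate at 25 uM, actives then run in concentration series.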

For test [9], the system named is guinea pig Atrionatriuretic Peptide Receptor A (ANPA), gene 100135578. In words: NVS_GPCR_gANPA: NovaScreen (NVS) G Protein-Coupled Receptor Assay for guinea pig Atrionatriuretic Peptide Receptor A (ANPA) (AID 2283291). The procedure, abridged: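 Displacement of specific radioligand from guinea pig cerebellum membranes was read by scintillation after 1 h. A duplicate single-point screen at 25 uM was followed by a concentration series up to 50 uM, analysed relative to DMSO.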

For test [10], the system named is 5-hydroxytryptamine receptor 2C (pig). Briefly: NVS_GPCR_p5HT2C: NovaScreen (NVS) G Protein-Coupled Receptor Assay for pig Serotonin, 5-Hydroxytryptamine Receptor 2C (5HT2C) (AID 2283288). The procedure, abridged:
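Radioligand displacement on membranes from pig choroid plexus, detected by filter scintillation counting after 1 h. Tested first at a single 25 uM in duplicate, then in concentration-response for actives; DMSO served as baseline.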

The target of test [11] is rat Adrenergic, Alpha 1, Non-selective Receptor (Adra1), Adra1a (gene 29412) (UniProt P43140). In words: NVS_GPCR_rAdra1_NonSelective: NovaScreen (NVS) G Protein-Coupled Receptor Assay for rat Adrenergic, Alpha 1, Non-selective Receptor (Adra1) (AID 2283289). The procedure, abridged: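 Chemicals first screened in duplicate at 25 uM, then actives tested in concentration series up to 50 uM. Binding measured as displacement of radioligand from rat forebrain membrane receptors, 1 h, filtration with scintillation readout; DMSO baseline.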
Sequence of rat Adrenergic, Alpha 1, Non-selective Receptor (Adra1), Adra1a (gene 29412) (P43140 whole entry, looked up): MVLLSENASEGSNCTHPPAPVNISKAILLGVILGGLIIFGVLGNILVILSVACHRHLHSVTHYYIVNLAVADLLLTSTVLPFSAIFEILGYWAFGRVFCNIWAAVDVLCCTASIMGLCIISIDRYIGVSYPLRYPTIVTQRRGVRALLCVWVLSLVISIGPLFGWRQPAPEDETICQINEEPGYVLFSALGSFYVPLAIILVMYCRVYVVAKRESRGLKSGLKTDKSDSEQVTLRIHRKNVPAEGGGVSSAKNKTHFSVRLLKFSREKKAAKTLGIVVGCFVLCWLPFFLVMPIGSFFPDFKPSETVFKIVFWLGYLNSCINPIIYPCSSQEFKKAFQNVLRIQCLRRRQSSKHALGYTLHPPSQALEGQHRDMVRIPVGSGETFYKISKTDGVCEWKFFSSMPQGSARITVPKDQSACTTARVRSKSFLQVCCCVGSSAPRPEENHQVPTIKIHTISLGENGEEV

Test [12] addresses Muscarinic acetylcholine receptor M3 (Homo sapiens) (UniProt P20309). Briefly: NVS_GPCR_hM3: NovaScreen (NVS) G Protein-Coupled Receptor Assay for human Muscarinic, M3 Receptor (AID 2283272). The procedure, abridged:
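Radioligand displacement binding on human M3 receptor in CHO-derived membranes, 1 h incubation, filter-based scintillation counting. Primary screen in duplicate at 25 uM; actives followed up in concentration series; loss of signal versus DMSO.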

For test [13], the target named is human Muscarinic, M4 Receptor, CHRM4 (gene 1132) (UniProt P08173). In words: NVS_GPCR_hM4: NovaScreen (NVS) G Protein-Coupled Receptor Assay for human Muscarinic, M4 Receptor (AID 2283274). The procedure, abridged: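 Filter-based scintillation counting of radioligand bound to CHO-expressed human M4 preparations after 1 h; loss of signal fitted versus DMSO. Initial duplicate testing at 25 uM, concentration-response follow-up for actives.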
Sequence of human Muscarinic, M4 Receptor, CHRM4 (gene 1132) (P08173 whole entry, looked up): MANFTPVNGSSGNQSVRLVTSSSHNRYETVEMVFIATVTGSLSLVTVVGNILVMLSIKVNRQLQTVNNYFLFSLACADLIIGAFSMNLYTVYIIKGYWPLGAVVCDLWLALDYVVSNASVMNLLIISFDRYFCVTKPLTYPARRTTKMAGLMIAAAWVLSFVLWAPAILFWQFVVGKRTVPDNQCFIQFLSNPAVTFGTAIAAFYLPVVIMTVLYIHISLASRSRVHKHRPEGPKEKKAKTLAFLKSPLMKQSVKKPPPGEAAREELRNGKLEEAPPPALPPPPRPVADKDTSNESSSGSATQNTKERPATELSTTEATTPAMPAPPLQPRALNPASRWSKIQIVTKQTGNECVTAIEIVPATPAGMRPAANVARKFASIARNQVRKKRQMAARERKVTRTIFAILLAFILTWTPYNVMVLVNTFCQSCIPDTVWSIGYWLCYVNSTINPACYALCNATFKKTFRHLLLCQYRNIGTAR

The target of test [14] is human Endothelin Receptor Type B (ETB), EDNRB (gene 1910) (UniProt P24530). In words: NVS_GPCR_hETB: NovaScreen (NVS) G Protein-Coupled Receptor Assay for human Endothelin Receptor Type B (ETB) (AID 2283267). The procedure, abridged:
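Filter-based scintillation readout of radioligand displacement, 4 h, using membranes from human astrocytoma cells. Actives from a 25 uM duplicate screen were retested in concentration-response (top 50 uM) relative to DMSO baseline.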

For test [15], the target named is human Histamine 1 Receptor (H1), HRH1 (gene 3269) (UniProt P35367). In words: NVS_GPCR_hH1: NovaScreen (NVS) G Protein-Coupled Receptor Assay for human Histamine 1 Receptor (H1) (AID 2283268). The procedure, abridged:
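Filter-based scintillation detection of radioligand binding to human H1, 1 h incubation; chemicals screened in duplicate at 25 uM, then concentration-response; signal loss relative to DMSO taken as activity.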

Inconclusive results are not listed. The source made the active and inactive calls. Rule for the calls: active = hit-call score of the fitted dose curve at least 0.9, where 1 is the maximum; inconclusive = response in the unintended direction; inactive = score below 0.9.

Sequence of D(1A) dopamine receptor (Homo sapiens) (P21728 whole entry, looked up): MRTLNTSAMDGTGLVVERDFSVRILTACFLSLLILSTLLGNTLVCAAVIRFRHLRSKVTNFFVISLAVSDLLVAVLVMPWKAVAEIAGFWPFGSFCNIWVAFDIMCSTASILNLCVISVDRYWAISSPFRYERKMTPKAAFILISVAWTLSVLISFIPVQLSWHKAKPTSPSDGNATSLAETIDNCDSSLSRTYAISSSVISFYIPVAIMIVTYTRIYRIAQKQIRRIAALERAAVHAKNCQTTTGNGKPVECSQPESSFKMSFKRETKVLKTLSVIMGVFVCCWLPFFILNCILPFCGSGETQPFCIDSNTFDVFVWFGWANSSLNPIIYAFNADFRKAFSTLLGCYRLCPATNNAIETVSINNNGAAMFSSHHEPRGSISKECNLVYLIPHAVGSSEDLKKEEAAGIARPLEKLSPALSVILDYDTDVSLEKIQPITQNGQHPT
Sequence of human Opioid Receptor Mu (Opiate Mu), OPRM1 (gene 4988) (P35372 whole entry, looked up): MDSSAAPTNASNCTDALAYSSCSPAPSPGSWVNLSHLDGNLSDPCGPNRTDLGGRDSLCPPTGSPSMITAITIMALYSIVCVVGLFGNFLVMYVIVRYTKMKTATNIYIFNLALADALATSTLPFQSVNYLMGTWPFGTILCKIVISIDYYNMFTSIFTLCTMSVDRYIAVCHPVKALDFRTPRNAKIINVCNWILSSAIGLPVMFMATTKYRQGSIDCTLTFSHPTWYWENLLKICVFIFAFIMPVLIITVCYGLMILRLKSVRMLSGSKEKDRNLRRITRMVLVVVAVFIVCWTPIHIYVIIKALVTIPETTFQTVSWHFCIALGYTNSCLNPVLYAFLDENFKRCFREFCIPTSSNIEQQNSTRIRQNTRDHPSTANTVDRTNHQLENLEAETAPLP
Sequence of human Neurokinin, NK2 Receptor, TACR2 (gene 6865) (P21452 whole entry, looked up): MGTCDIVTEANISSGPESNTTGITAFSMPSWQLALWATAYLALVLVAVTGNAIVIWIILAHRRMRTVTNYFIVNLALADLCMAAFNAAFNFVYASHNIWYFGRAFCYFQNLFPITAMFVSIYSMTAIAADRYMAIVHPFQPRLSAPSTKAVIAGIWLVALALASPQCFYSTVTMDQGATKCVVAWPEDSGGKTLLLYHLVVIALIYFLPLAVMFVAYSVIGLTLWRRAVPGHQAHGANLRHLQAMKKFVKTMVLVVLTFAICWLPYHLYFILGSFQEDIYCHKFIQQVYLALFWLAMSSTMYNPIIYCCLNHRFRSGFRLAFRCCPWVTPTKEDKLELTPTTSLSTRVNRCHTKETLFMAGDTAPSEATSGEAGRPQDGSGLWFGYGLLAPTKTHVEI
Sequence of Muscarinic acetylcholine receptor M2 (Homo sapiens) (P08172 whole entry, looked up): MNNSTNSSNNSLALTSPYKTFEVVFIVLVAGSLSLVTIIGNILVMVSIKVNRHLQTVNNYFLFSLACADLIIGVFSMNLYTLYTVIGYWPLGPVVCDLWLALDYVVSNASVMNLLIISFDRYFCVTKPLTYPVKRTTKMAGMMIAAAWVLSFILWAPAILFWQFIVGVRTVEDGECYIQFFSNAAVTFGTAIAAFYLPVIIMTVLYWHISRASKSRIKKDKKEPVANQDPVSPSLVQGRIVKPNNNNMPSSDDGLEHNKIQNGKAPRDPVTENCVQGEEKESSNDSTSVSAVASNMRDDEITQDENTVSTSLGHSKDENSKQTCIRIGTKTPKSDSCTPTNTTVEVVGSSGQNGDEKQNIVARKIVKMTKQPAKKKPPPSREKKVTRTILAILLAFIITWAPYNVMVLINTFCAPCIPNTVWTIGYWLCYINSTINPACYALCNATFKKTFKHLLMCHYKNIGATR
Sequence of human Histamine 1 Receptor (H1), HRH1 (gene 3269) (P35367 whole entry, looked up): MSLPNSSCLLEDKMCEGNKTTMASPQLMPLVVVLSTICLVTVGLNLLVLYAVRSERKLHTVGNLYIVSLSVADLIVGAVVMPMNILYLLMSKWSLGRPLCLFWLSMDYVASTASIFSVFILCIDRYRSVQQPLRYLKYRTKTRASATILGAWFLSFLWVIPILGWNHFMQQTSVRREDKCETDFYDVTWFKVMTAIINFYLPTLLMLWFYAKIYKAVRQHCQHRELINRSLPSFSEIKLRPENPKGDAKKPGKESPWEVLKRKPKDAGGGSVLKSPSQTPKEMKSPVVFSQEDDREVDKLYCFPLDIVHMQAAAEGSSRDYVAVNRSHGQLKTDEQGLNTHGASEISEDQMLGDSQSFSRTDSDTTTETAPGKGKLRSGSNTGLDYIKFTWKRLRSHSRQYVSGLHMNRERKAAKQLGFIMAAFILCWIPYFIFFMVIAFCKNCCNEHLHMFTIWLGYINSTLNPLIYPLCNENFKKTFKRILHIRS
Sequence of human Neuropeptide Receptor Y1 (NPY1), NPY1R (gene 4886) (P25929 whole entry, looked up): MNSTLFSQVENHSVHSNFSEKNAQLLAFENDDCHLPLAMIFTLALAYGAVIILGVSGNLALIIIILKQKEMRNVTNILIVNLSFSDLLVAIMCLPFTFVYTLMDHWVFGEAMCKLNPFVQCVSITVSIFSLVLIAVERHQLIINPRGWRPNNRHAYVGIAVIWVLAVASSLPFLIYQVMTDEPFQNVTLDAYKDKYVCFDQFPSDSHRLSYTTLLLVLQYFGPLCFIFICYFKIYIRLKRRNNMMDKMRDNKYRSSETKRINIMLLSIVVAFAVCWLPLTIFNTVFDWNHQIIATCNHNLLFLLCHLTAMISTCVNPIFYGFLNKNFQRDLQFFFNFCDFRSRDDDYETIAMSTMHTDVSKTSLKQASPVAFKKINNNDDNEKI
Sequence of Muscarinic acetylcholine receptor M3 (Homo sapiens) (P20309 whole entry, looked up): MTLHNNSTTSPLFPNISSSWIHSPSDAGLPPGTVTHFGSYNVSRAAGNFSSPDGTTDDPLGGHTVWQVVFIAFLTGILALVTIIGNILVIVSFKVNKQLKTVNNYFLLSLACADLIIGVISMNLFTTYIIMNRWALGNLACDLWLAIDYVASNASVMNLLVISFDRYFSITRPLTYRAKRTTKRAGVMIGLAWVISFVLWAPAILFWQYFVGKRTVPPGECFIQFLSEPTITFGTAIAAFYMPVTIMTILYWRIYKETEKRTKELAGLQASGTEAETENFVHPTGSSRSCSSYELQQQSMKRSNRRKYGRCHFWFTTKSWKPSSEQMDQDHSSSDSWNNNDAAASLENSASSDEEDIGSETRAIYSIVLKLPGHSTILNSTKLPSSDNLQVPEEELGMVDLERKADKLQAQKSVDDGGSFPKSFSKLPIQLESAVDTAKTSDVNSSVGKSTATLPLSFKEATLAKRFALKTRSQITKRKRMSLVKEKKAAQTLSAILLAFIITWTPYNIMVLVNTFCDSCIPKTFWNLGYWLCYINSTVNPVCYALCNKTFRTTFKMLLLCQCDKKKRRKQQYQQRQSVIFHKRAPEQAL
Sequence of human Endothelin Receptor Type B (ETB), EDNRB (gene 1910) (P24530 whole entry, looked up): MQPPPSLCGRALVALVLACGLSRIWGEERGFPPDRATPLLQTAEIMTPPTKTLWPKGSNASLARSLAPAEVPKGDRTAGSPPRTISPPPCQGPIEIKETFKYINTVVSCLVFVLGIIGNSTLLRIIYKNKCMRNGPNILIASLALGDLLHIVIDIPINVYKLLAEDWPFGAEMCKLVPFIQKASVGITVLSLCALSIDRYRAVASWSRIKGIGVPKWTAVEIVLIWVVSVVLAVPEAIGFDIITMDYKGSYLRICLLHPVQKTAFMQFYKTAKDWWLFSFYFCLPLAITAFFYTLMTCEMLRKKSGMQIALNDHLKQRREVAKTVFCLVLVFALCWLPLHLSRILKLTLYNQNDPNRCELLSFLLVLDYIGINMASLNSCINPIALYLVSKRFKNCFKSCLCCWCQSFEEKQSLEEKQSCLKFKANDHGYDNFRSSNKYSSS

Turning to `Cc1ccc([N+](=O)[O-])cc1C`, the compound was called inactive in test [1].

By AC50 is commonly meant the concentration giving half of the maximal activity seen. With `ClC(Cl)c1ccccc1`, the AC50 in [2] was 5.17 µM (active).

With `CC(C)(C)OOC(C)(C)C`, the outcome in test [3] and in test [4] was inactive.

As for `CSC(C)(C)C=NO`, the outcome in test [5], in test [3], in [6], in [4], in [7] and in [8] was inactive.

For `COP(N)(=S)OC`, in [5], the call was inactive.

Consider `CCCN(CCC)c1c([N+](=O)[O-])cc(C(C)C)cc1[N+](=O)[O-]`, for which the compound was called inactive in test [8].

On to `CCOP(=S)(OCC)SCn1nnc2ccccc2c1=O`, for which, in test [6], the outcome was inactive.

Take `O=C(O)C1C(C(=O)O)C2(Cl)C(Cl)=C(Cl)C1(Cl)C2(Cl)Cl` (stereo not given): in test [4], the call was inactive.

With `CCOP(=S)(OCC)SCS(=O)(=O)CC`, in test [8], the compound was classed as inactive.

In the case of `CC(Cc1ccc(OCC(=O)O)cc1)NCC(O)c1csc(C(F)(F)F)n1` (stereo not given), the call in test [9] was inactive.

Consider `Cc1ccc(O)cc1C`, for which the AC50 in test [10] is 21.1 µM (active). Besides, the call in test [8] was inactive.

With `c1cc2c3c(cccc3c1)CC2`, the result in [8] was inactive.

Take `CCCCCCCc1ccc(O)cc1`: in test [6], the compound was classed as inactive.

As to `c1ccc2c(c1)Nc1ccccc1S2`, the outcome in [10] and in test [11] was inactive.

On to `Oc1ccccc1Br`, for which the compound was classed as inactive in [5].

On to `CCOP(=S)(Oc1ccc([N+](=O)[O-])cc1)c1ccccc1` (stereo not given), for which the result in test [5], in test [12] and in test [13] was inactive.

As to `CCCCN(CCCC)SN(C)C(=O)Oc1cccc2c1OC(C)(C)C2`, the compound was classed as inactive in [14], in test [15], in test [4] and in test [8].

These data come from PubChem BioAssay (EPA / NIEHS).
